Binding signal data for five sequences are collected here from publication PMC11574364.

Test in all cases: protein domain microarray probed with biotinylated miRNA; Domain array: 20 mM Tris-HCl pH 7.4, 200 mM KCl, 0.2 mM EDTA, 0.05% NP40, 2 ug/ul heparin, overnight 4 C. ORF array: PBS pH 7.0 with RNase inhibitor, 100 ng RNA; high values mean tight binding
Common to all, as to conditions: ssRNA

The target in one test is T1, ADARB2(2) (Homo sapiens, UniProt Q9NS39).
T1 sequence: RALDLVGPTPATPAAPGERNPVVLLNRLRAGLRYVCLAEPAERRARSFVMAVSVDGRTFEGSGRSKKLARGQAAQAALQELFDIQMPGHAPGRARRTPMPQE

A further test addresses FBP3(1-4) (Homo sapiens, UniProt Q96I24).
The next test has as its target IGF2BP3(3-4) (Homo sapiens, UniProt O00425).
The target in a further test is T2, DGCR8 (Homo sapiens, UniProt Q8WYQ5).
T2 sequence: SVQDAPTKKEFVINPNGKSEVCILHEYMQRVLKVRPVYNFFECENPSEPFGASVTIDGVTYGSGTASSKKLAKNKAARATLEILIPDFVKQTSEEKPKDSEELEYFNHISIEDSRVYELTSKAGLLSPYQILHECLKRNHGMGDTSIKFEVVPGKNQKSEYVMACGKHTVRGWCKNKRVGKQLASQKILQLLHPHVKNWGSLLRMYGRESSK

In a further test the target is T3, QKI (Homo sapiens, UniProt Q96PU8).
T3 sequence: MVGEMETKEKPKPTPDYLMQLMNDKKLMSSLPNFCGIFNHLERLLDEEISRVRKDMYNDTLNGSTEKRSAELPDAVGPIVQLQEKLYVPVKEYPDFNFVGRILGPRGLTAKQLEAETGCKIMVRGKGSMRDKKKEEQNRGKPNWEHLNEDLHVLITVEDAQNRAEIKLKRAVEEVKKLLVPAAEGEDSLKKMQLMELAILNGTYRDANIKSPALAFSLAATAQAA

Sequence of FBP3(1-4) (Q96I24 57-441): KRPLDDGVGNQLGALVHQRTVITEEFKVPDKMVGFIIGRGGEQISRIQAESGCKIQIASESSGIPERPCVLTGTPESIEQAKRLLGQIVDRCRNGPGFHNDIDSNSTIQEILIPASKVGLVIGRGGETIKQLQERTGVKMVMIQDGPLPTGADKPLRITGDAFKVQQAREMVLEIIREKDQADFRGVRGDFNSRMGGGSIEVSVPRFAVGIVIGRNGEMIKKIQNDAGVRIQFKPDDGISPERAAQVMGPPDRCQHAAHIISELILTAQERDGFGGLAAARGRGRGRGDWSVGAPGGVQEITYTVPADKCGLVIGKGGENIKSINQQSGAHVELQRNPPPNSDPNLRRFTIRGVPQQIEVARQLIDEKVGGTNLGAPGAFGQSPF
Sequence of IGF2BP3(3-4) (O00425 387-579): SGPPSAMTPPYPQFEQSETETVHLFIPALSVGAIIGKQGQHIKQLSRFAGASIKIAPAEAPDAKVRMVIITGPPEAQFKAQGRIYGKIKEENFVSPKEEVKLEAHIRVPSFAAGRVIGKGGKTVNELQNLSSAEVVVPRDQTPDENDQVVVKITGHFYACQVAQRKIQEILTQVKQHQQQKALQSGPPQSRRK

As to UGAGGUAGUAGGUUGUAUGGUU, the binding signal with ADARB2(2) was 59.45 ± 0.594 fluorescence intensity; with FBP3(1-4), 77.1 ± 5.85 fluorescence intensity; with IGF2BP3(3-4) it was 96.125 ± 0.0778 fluorescence intensity; with DGCR8 it was 110 ± 8.32 fluorescence intensity; with QKI it was 33.2 ± 5.98 fluorescence intensity.
For UGAGGUAGUAGGUUGUGUGGUU, the binding signal with ADARB2(2) was 85.94 ± 0.24 fluorescence intensity; with FBP3(1-4), 107 ± 3.19 fluorescence intensity; with IGF2BP3(3-4), 169 ± 5.85 fluorescence intensity; with DGCR8, 212.8 ± 0.537 fluorescence intensity; in the test with QKI, 66.4 ± 1.27 fluorescence intensity.
Regarding CAGUGCAAUGAUGAAAGGGCAU, the binding signal with ADARB2(2) was found to be 32.5 ± 3.78 fluorescence intensity; with FBP3(1-4), 52.55 ± 0.495 fluorescence intensity; with IGF2BP3(3-4), 53.6 ± 2.39 fluorescence intensity; with DGCR8 it was 102 ± 2.74 fluorescence intensity; in the test with QKI, 37.7 ± 8.53 fluorescence intensity.
Take UGAGGUAGUAGGUUGUAUAGUU: the binding signal was found to be 38 ± 4.14 fluorescence intensity with FBP3(1-4), 29.1 ± 0.552 fluorescence intensity with IGF2BP3(3-4), 38.6 ± 3.32 fluorescence intensity in the test with DGCR8 and 20.4 ± 2.35 fluorescence intensity in the test with QKI.
In the case of AGAGGUAGUAGGUUGCAUAGUU, the binding signal is 23.8 ± 11.5 fluorescence intensity in the test with ADARB2(2); 63.6 ± 6.09 fluorescence intensity with FBP3(1-4); 64.5 ± 3.37 fluorescence intensity with IGF2BP3(3-4); 130 ± 1.15 fluorescence intensity with DGCR8; 33.1 ± 1.25 fluorescence intensity with QKI.
